Experimental data from PubChem BioAssay (NCI).
Several values for one entry are separate records, joined by “and”; a condition that tells them apart may be missing. Identical values can stand only once. Compounds without any hit were thinned out: in the full panel of roughly 79,000, 15% have a hit. The source holds several records for some structures; these can differ, active in one and inactive in another. Activity calls are given as the source filed them. Cut-off read from the data, not from the text of the source: active = growth inhibition above about 70%; inactive = the rest.

Legend:
[1] = NCI Yeast Anticancer Drug Screen. Data for the rad52 strain (AID 147);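 note: 0% = growth of vehicle-treated control cultures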; settings: S. cerevisiae rad52 mutant growth inhibition, stronger effect = higher value
Summary of the method: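 Screen used a yeast mutant impaired in DNA repair. After compound exposure, growth was measured. Values reflect inhibition compared with vehicle-treated cells.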

[2] = NCI Yeast Anticancer Drug Screen. Data for the wt1 strain (AID 149);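 note: 0% = growth of vehicle-treated wt1 cultures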; settings: S. cerevisiae wt1 strain (SPY 50644) growth inhibition, stronger effect = higher value
Summary of the method: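 Readout: yeast growth inhibition, normalised to vehicle controls, in the wt1 strain exposed to test compounds.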

[3] = NCI Yeast Anticancer Drug Screen. Data for the rad50EPP+ strain (AID 151);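 note: 0% = growth of vehicle-treated control cultures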; settings: S. cerevisiae rad50 mutant strain, stronger effect = higher value
Summary of the method: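 Exposing the rad50EPP+ strain to each compound, growth was compared with vehicle-only cultures to give inhibition.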

[4] = NCI Yeast Anticancer Drug Screen. Data for the mgt1 strain (AID 153); settings: S. cerevisiae mgt1 mutant growth inhibition, stronger effect = higher value
Summary of the method: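 Genetically defined yeast (mgt1) treated with compound; inhibition of growth expressed against vehicle-treated controls.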

[5] = NCI Yeast Anticancer Drug Screen. Data for the rad50 strain (AID 155);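 note: 0% = growth of vehicle-only cultures of the same strain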; settings: S. cerevisiae rad50 strain growth inhibition, stronger effect = higher value
Summary of the method: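 Compounds were tested on a yeast strain with an engineered DNA damage repair alteration; the reported value is growth inhibition normalised to vehicle treatment.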

[6] = NCI Yeast Anticancer Drug Screen. Data for the mec2-1 strain (AID 157); settings: S. cerevisiae mec2-1 strain, stronger effect = higher value
Summary of the method: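 Readout is yeast growth inhibition, normalised to vehicle-treated controls, in the mec2-1 strain exposed to compound.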

[7] = NCI Yeast Anticancer Drug Screen. Data for the rad14 strain (AID 159);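 note: 0% = growth of vehicle-treated control cultures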; settings: S. cerevisiae rad14 strain growth inhibition, stronger effect = higher value
Summary of the method: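 Compound-treated yeast with a defined DNA-repair lesion; growth inhibition normalised to vehicle-treated cultures.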

[8] = NCI Yeast Anticancer Drug Screen. Data for the sgs1 mgt1 strain (AID 161);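 note: 0% = growth of cultures given vehicle only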; settings: S. cerevisiae sgs1 mgt1 strain, stronger effect = higher value
Summary of the method: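 Yeast cells carrying a defined DNA-repair defect were exposed to test compounds. Growth inhibition was measured relative to vehicle-treated controls.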

[9] = NCI Yeast Anticancer Drug Screen. Data for the CLN2oe strain (AID 163);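 note: 0% = growth of vehicle-only control cultures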; settings: S. cerevisiae CLN2oe strain, stronger effect = higher value
Summary of the method: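 Values reflect how much compound exposure reduced yeast growth, referenced to vehicle-exposed cells. Assay organism is a strain with a defined genetic change affecting cell-cycle control.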

[10] = NCI Yeast Anticancer Drug Screen. Data for the cln2 rad14 strain (AID 165);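 note: 0% = growth equal to vehicle treated cultures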; settings: S. cerevisiae cln2 rad14 strain, stronger effect = higher value
Summary of the method: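 Relative to vehicle controls, growth inhibition of compound-treated cln2 rad14 yeast was recorded.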

[11] = NCI Yeast Anticancer Drug Screen. Data for the bub3 strain (AID 167); settings: S. cerevisiae bub3 mutant strain, stronger effect = higher value
Summary of the method: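 Growth of a checkpoint-deficient yeast mutant is measured after compound exposure. Values represent inhibition relative to vehicle.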

[12] = NCI Yeast Anticancer Drug Screen. Data for the wt2 strain (AID 169);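 note: 0% = growth of vehicle-treated yeast cultures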; settings: S. cerevisiae wt2 strain growth inhibition, stronger effect = higher value
Summary of the method: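 Values express reduction in yeast growth under compound treatment, referenced to vehicle-treated cells.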

[13] = NCI Yeast Anticancer Drug Screen. Data for the mlh1 strain (AID 171);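 note: 0% = growth of vehicle-treated control cultures of the same strain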; settings: S. cerevisiae mlh1 strain growth inhibition, stronger effect = higher value
Summary of the method: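 Steps: expose the defined-mutant yeast strain to compound; expose a parallel culture to vehicle; measure growth; express compound effect as inhibition relative to the vehicle culture.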

[14] = NCI Yeast Anticancer Drug Screen. Data for the sgs1 strain (AID 173);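 note: 0% = growth of vehicle-only control cultures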; settings: S. cerevisiae sgs1 mutant, stronger effect = higher value
Summary of the method: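 Treat defined-mutant yeast with compound; measure growth; calculate inhibition relative to vehicle-treated cells.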

[15] = NCI Yeast Anticancer Drug Screen. Data for the mlh1 rad18 strain (AID 175); settings: S. cerevisiae mlh1 rad18 strain growth inhibition, stronger effect = higher value
Summary of the method: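 Test agents were incubated with a yeast strain of defined genotype (DNA damage repair defect). Inhibition of growth was derived by comparison with vehicle-exposed cultures.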

[16] = NCI Yeast Anticancer Drug Screen. Data for the rad18 strain (AID 177); settings: S. cerevisiae rad18 mutant growth inhibition, stronger effect = higher value
Summary of the method: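 A genetically defined yeast mutant impaired in DNA damage repair was treated with test compounds, then its growth was measured against cultures receiving vehicle alone.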

[17] = at 5.0 µM (retest, dose inferred, filed as 0.5)
[18] = at 50.0 µM (retest, dose inferred, filed as 5.0)

SMILES: c1ccc(-c2cnc3ccccc3c2)cc1
- growth inhibition ([1]; at 1.2 µM): 0% (inactive)
- growth inhibition ([1]; at 3.7 µM): 3% (inactive)
- growth inhibition ([1]; at 11.0 µM): 0% (inactive)
- growth inhibition ([1]; at 33.0 µM): 28% (inactive)
- growth inhibition ([1]; at 100.0 µM): 99% (active)
- growth inhibition ([2]; at 1.2 µM): -7% (inactive)
- growth inhibition ([2]; at 3.7 µM): -8% (inactive)
- growth inhibition ([2]; at 11.0 µM): -12% (inactive)
- growth inhibition ([2]; at 33.0 µM): -12% (inactive)
- growth inhibition ([2]; at 100.0 µM): 98% (active)
- growth inhibition ([3]; at 1.2 µM): 7% (inactive)
- growth inhibition ([3]; at 3.7 µM): 14% (inactive)
- growth inhibition ([3]; at 11.0 µM): 37% (inactive)
- growth inhibition ([3]; at 33.0 µM): 70% (active)
- growth inhibition ([3]; at 100.0 µM): 98% (active)
- growth inhibition ([4]; at 1.2 µM): -5% (inactive)
- growth inhibition ([4]; at 3.7 µM): -7% (inactive)
- growth inhibition ([4]; at 11.0 µM): -6% (inactive)
- growth inhibition ([4]; at 33.0 µM): -6% (inactive)
- growth inhibition ([4]; at 100.0 µM): 96% (active)
- growth inhibition ([5]; at 1.2 µM): -5% (inactive)
- growth inhibition ([5]; at 3.7 µM): -3% (inactive)
- growth inhibition [5, 17]: -151% (inactive) and -148% (inactive)
- growth inhibition ([5]; at 11.0 µM): 14% (inactive)
- growth inhibition ([5]; at 33.0 µM): 47% (inactive)
- growth inhibition [5, 18]: 37% (inactive) and 47% (inactive)
- growth inhibition ([5]; at 50.0 µM): 70.1% (active) and 62.7% (inactive)
- growth inhibition ([5]; at 100.0 µM): 99% (active)
- growth inhibition ([6]; at 1.2 µM): 3% (inactive)
- growth inhibition ([6]; at 3.7 µM): -3% (inactive)
- growth inhibition [6, 17]: -52% (inactive)
- growth inhibition ([6]; at 11.0 µM): -12% (inactive)
- growth inhibition ([6]; at 33.0 µM): -3% (inactive)
- growth inhibition [6, 18]: 31% (inactive) and 18% (inactive)
- growth inhibition ([6]; at 50.0 µM): 56.7% (inactive) and 56.4% (inactive)
- growth inhibition ([6]; at 100.0 µM): 99% (active)
- growth inhibition ([7]; at 1.2 µM): -2% (inactive)
- growth inhibition ([7]; at 3.7 µM): 0% (inactive)
- growth inhibition ([7]; at 11.0 µM): -1% (inactive)
- growth inhibition ([7]; at 33.0 µM): 18% (inactive)
- growth inhibition ([7]; at 100.0 µM): 99% (active)
- growth inhibition [8, 17]: -68% (inactive) and -66% (inactive)
- growth inhibition [8, 18]: 36% (inactive) and 47% (inactive)
- growth inhibition ([8]; at 50.0 µM): 62% (inactive) and 49.7% (inactive)
- growth inhibition ([9]; at 1.2 µM): -6% (inactive)
- growth inhibition ([9]; at 3.7 µM): -7% (inactive)
- growth inhibition ([9]; at 11.0 µM): -1% (inactive)
- growth inhibition ([9]; at 33.0 µM): 6% (inactive)
- growth inhibition ([9]; at 100.0 µM): 97% (active)
- growth inhibition [10, 17]: -68% (inactive) and -62% (inactive)
- growth inhibition [10, 18]: -49% (inactive) and -39% (inactive)
- growth inhibition ([10]; at 50.0 µM): -14.5% (inactive) and -17.3% (inactive)
- growth inhibition ([11]; at 1.2 µM): -6% (inactive)
- growth inhibition ([11]; at 3.7 µM): 0% (inactive)
- growth inhibition [11, 17]: -51% (inactive) and -54% (inactive)
- growth inhibition ([11]; at 11.0 µM): 10% (inactive)
- growth inhibition ([11]; at 33.0 µM): 30% (inactive)
- growth inhibition [11, 18]: 18% (inactive) and 54% (inactive)
- growth inhibition ([11]; at 50.0 µM): 46.5% (inactive) and 63.5% (inactive)
- growth inhibition ([11]; at 100.0 µM): 99% (active)
- growth inhibition ([12]; at 1.2 µM): -4% (inactive)
- growth inhibition ([12]; at 3.7 µM): -3% (inactive)
- growth inhibition ([12]; at 11.0 µM): -5% (inactive)
- growth inhibition ([12]; at 33.0 µM): -6% (inactive)
- growth inhibition ([12]; at 100.0 µM): 98% (active)
- growth inhibition ([13]; at 1.2 µM): 2% (inactive)
- growth inhibition ([13]; at 3.7 µM): -9% (inactive)
- growth inhibition ([13]; at 11.0 µM): -7% (inactive)
- growth inhibition ([13]; at 33.0 µM): -9% (inactive)
- growth inhibition ([13]; at 100.0 µM): 99% (active)
- growth inhibition ([14]; at 1.2 µM): -3% (inactive)
- growth inhibition ([14]; at 3.7 µM): -5% (inactive)
- growth inhibition ([14]; at 11.0 µM): -11% (inactive)
- growth inhibition ([14]; at 33.0 µM): 12% (inactive)
- growth inhibition ([14]; at 100.0 µM): 99% (active)
- growth inhibition [15, 17]: -127% (inactive) and -135% (inactive)
- growth inhibition [15, 18]: -30% (inactive) and -44% (inactive)
- growth inhibition ([15]; at 50.0 µM): 55.5% (inactive) and 45% (inactive)
- growth inhibition ([16]; at 1.2 µM): -2% (inactive)
- growth inhibition ([16]; at 3.7 µM): -3% (inactive)
- growth inhibition ([16]; at 11.0 µM): 0% (inactive)
- growth inhibition ([16]; at 33.0 µM): 6% (inactive)
- growth inhibition ([16]; at 100.0 µM): 99% (active)
